Data on one compound can be found in ChEMBL document CHEMBL2218924, “A broad activity screen in support of a chemogenomic map for kinase signalling research and drug discovery” (Biochem J, 2013).

The residual activity is the signal under treatment as a percentage of the control signal.

The target in assay [1] is Ephrin type-A receptor 7 (Homo sapiens) (UniProt Q15375). The note with it: at 1 µM.
For assay [2] the target is unchanged. The settings on record: at 10 µM.
In assay [3] the target is T1, Ephrin type-B receptor 1 (Homo sapiens) (UniProt P54762).
T1 sequence (whole entry): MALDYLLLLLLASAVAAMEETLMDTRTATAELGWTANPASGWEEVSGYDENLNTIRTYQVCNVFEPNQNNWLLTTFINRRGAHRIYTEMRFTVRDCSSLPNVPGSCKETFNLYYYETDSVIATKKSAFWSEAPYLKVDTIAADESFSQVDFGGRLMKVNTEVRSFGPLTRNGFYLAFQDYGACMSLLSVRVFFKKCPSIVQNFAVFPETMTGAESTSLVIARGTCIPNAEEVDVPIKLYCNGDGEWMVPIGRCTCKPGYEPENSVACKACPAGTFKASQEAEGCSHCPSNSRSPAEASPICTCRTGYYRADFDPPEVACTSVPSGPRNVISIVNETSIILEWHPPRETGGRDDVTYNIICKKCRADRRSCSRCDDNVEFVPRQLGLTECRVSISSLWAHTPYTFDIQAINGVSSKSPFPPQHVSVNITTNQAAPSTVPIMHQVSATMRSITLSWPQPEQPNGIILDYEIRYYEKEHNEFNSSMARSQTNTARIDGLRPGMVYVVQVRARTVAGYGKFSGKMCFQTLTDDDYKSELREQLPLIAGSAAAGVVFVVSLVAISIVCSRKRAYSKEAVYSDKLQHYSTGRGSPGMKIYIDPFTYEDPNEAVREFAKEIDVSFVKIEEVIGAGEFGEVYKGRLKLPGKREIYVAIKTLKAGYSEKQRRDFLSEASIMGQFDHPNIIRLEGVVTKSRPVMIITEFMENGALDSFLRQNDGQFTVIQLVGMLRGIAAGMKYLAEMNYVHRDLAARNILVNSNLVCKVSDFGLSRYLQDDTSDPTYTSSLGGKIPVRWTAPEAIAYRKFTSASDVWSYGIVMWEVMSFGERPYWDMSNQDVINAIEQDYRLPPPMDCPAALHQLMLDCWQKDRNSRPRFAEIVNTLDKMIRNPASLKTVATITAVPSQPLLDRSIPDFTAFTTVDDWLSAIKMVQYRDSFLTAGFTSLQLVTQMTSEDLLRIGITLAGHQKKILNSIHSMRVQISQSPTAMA
The settings on record: at 1 µM.

Assay [4] concerns the target T1, Ephrin type-B receptor 1 (Homo sapiens). The settings on record: at 10 µM.
Assay [5] has as its target T2, Ephrin type-B receptor 3 (Homo sapiens) (UniProt P54753).
T2 sequence (whole entry): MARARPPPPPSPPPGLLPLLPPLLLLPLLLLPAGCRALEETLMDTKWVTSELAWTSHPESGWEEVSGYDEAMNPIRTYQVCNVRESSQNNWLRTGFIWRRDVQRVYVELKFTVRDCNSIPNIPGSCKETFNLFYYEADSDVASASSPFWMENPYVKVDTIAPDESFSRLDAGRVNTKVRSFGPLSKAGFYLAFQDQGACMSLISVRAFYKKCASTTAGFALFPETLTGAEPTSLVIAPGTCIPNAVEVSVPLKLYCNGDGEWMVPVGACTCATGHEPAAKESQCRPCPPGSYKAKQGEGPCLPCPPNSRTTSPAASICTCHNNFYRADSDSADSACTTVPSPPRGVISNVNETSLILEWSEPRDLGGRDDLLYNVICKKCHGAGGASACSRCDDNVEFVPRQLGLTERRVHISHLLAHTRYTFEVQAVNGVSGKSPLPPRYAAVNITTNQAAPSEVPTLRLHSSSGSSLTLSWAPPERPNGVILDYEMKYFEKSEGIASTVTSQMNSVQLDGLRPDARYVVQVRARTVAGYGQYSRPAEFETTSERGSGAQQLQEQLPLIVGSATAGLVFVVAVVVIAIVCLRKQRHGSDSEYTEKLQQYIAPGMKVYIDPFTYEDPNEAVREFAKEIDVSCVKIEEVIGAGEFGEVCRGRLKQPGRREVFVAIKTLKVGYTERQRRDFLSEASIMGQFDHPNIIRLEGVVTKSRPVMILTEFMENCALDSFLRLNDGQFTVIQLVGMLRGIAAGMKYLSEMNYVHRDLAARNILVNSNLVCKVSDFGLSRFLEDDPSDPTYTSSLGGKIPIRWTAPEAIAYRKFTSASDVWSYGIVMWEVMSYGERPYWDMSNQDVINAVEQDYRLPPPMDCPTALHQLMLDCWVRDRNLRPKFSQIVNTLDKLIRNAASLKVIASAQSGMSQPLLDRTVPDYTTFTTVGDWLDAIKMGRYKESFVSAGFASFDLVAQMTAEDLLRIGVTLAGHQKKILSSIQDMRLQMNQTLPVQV
The note with it: at 1 µM.

Assay [6] deals with T2, Ephrin type-B receptor 3 (Homo sapiens). The settings on record: at 10 µM.
Assay [7] deals with T3, Ephrin type-B receptor 4 (Homo sapiens) (UniProt P54760).
T3 sequence (whole entry): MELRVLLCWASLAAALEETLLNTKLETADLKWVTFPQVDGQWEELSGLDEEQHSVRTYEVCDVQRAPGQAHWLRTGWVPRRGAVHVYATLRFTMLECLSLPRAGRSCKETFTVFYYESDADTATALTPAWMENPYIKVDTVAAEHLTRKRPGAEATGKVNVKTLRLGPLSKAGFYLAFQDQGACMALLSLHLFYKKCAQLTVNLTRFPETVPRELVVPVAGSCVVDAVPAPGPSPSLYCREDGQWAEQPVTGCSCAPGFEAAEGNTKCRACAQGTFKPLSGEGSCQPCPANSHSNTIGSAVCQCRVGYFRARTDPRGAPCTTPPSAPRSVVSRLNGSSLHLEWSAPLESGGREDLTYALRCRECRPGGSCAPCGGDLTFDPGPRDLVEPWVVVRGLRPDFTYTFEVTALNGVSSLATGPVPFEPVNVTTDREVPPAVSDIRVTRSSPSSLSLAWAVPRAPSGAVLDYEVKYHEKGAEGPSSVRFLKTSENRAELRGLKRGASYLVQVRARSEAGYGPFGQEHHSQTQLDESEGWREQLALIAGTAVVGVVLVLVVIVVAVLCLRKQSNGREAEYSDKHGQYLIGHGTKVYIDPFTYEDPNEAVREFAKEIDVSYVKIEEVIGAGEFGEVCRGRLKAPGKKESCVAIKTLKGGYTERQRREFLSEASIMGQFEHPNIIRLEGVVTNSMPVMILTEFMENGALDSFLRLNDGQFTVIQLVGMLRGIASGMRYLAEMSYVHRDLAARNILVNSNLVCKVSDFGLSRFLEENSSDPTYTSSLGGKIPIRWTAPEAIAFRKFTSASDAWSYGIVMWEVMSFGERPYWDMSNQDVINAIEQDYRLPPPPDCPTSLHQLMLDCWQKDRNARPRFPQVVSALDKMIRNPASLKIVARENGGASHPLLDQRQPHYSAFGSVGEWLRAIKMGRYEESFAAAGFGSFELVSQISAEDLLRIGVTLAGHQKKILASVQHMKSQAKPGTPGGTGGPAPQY
The note with it: at 1 µM.

Assay [8] deals with T3, Ephrin type-B receptor 4 (Homo sapiens). The note with it: at 10 µM.
Assay [9] addresses Receptor tyrosine-protein kinase erbB-4 (Homo sapiens) (UniProt Q15303). The settings on record: at 1 µM.
The target in assay [10] is Focal adhesion kinase 1 (Homo sapiens) (UniProt Q05397). The settings on record: at 1 µM.
Chain of Focal adhesion kinase 1 (Homo sapiens) (Q05397 2-1052 limits assumed): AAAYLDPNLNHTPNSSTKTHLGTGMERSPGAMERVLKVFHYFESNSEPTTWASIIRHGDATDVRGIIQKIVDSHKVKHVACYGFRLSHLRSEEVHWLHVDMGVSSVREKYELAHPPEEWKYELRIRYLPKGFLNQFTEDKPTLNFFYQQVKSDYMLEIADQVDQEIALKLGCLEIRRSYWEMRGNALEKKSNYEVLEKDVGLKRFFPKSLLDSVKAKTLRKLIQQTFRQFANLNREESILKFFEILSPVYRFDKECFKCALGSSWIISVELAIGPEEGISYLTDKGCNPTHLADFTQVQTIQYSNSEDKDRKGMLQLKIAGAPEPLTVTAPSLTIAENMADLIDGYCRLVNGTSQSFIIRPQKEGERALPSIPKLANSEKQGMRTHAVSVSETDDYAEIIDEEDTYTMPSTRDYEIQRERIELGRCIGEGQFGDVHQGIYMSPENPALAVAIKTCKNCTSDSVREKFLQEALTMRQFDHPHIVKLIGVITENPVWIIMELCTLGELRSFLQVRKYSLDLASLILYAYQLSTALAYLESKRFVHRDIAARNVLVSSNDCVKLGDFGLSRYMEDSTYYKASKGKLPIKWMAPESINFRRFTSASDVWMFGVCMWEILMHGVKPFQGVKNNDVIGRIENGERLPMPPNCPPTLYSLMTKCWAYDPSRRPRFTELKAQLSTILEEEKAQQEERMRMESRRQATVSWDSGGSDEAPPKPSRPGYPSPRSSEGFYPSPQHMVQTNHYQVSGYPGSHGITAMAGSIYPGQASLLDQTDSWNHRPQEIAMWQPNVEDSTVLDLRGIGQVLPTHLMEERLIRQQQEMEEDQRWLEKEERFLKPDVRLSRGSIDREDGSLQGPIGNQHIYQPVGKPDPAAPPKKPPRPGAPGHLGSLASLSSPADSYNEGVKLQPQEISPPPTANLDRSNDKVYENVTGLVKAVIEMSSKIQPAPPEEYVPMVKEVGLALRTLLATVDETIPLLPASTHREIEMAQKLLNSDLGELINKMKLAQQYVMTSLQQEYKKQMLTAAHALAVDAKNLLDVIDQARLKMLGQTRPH

Chain of Ephrin type-A receptor 7 (Homo sapiens) (Q15375 28-998 limits assumed): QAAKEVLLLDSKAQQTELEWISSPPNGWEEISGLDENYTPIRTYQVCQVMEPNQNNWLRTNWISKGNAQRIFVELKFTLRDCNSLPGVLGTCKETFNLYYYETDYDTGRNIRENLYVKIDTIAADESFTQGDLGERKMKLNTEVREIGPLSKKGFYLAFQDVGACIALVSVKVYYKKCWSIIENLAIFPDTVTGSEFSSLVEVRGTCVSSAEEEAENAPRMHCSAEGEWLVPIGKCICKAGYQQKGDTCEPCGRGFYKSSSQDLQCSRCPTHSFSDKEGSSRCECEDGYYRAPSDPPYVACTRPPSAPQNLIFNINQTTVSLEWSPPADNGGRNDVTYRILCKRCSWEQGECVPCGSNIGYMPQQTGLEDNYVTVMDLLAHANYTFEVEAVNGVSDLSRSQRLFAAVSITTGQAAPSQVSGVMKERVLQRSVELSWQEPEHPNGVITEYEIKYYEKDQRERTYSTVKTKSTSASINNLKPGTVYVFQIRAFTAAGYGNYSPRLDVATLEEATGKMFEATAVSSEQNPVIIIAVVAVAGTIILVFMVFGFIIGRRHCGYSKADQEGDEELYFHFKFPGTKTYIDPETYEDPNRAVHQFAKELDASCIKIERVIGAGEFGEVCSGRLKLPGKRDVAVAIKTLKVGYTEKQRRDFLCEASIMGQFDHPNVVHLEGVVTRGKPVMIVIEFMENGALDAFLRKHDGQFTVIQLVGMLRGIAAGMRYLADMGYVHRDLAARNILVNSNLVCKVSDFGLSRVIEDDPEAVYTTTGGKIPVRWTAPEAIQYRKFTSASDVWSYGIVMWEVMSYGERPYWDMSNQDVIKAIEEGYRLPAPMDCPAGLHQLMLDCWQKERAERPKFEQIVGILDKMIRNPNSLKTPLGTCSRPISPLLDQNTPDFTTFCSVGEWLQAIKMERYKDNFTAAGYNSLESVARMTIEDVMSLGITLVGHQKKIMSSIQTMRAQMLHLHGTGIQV
Chain of Receptor tyrosine-protein kinase erbB-4 (Homo sapiens) (Q15303 whole entry): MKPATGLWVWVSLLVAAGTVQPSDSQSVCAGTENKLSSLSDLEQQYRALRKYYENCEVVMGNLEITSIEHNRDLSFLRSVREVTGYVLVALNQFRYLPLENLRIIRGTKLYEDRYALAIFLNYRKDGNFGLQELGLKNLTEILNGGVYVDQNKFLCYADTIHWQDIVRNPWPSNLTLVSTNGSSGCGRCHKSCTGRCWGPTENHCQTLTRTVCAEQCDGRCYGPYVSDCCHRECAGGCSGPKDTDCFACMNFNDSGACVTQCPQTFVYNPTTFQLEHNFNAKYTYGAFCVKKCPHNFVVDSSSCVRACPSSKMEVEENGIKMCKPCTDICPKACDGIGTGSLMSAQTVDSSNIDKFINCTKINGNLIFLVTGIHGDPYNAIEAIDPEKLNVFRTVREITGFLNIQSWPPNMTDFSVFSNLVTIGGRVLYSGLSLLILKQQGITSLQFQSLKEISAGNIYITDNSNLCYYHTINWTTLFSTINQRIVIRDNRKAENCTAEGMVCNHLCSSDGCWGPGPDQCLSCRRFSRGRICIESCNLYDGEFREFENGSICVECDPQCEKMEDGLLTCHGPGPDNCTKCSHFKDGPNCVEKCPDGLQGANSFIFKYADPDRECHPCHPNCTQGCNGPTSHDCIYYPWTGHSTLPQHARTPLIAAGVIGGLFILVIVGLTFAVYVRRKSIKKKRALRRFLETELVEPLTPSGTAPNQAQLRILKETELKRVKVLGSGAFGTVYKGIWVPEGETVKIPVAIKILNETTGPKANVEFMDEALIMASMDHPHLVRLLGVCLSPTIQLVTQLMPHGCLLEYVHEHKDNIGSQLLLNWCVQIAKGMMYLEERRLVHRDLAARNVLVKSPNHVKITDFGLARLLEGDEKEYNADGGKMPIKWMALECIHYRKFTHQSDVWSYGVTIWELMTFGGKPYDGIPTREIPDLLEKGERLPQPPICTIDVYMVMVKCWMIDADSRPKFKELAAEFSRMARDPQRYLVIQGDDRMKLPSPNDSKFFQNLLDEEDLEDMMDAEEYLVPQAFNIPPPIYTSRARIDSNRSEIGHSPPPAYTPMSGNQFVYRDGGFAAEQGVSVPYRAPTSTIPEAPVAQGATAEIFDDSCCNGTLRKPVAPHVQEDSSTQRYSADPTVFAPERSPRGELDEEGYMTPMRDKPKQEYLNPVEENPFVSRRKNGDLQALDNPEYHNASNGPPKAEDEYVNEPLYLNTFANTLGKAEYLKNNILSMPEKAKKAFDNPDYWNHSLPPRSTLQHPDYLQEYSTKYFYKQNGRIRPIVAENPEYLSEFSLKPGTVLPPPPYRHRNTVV

On to `c1ccc(-c2n[nH]c3c2oc2ccccc23)cc1`, for which the residual activity was 96% in assay [1]; 78% in [2]; 99% in assay [3]; 90% in assay [4]; 93% (inactive) in assay [5]; 100% in assay [6]. Further, the residual activity came to 100% in assay [7], 116% in [8], 90% in assay [9] and 122% in assay [10].
